Screening data: PubChem BioAssay, National Center for Advancing Translational Sciences (NCATS)
Most compounds without a hit are left out; they make up all but 5.4% or so of the library.
Sm TGR block: blocks Schistosoma mansoni thioredoxin glutathione reductase. Q962Y6. purified TGR, DTNB reduction, TNB absorbance 405 nm. Potency, µM (series often up to 114 µM), for inactives: at the highest dose activity change, negative = inhibition, most hits filed as inhibitors. 360,000 compounds, 3% hits; active = well fitted inhibition curve with a large enough effect; inconclusive = small, poorly fitted or top-dose-only effect; inactive = no such curve, though single readings can be large or run the other way; note: nearly all actives have a fitted effect of over 60% in size
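TGR 20 nM + NADPH 100 uM (dispensed conc.), cpd preinc 15 min RT; start with NADPH (500 uM addition) then DTNB (15 mM addition). Kinetic TNB absorbance, 405 nm filter. Four-parameter Hill fit across titration.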
MARV entry inh: blocks Marburg virus binding to or entry into cells; Marburg virus pseudotyped entry inhibition, cell reporter; Potency, µM (series often up to 37.8 µM), for inactives: top-dose activity change, negative = inhibition, actives largely listed as inhibitors; 300,000 compounds, 1.8% hits; calls by dose curve; tested in HEK293 cells
FMDV antiviral: antivirals against foot and mouth disease virus | FMDV antiviral cell-based qHTS | Potency, µM (titrated, usually from 57.9 µM), for the others: top-dose activity change, negative = inhibition, actives largely listed as inhibitors | 410,000 compounds, 1.2% hits; calls by dose curve; tested in HEK293T cells; note: read-out not given here; nearly all actives have a fitted effect of over 45% in size
LASV entry inh: inhibitors of Lassa virus binding or cell entry; Lassa virus pseudotype entry inhibition, cell reporter; Potency, µM (top dose mostly 37.9 µM), for inactives: at the top dose activity change, negative = inhibition, hits mostly inhibitors; 300,000 compounds, 1.2% hits; AID 540256; calls by dose curve; tested in HEK293 cells; note: nearly all actives have a fitted effect of over 50% in size
Vaccinia mCherry: vaccinia inhibition (mCherry reporter) | Vaccinia virus mCherry reporter infection, fluorescence | Potency, µM (series often up to 36.5 µM), for the others: at the top dose activity change, negative = inhibition, actives largely listed as inhibitors | 310,000 compounds, 0.63% hits | AID 720579; calls by dose curve; tested in A549 cells; note: nearly all actives have a fitted effect of over 35% in size
Vaccinia Venus: vaccinia inhibition (Venus reporter) | 330,000 compounds, 0.46% hits | Vaccinia virus Venus reporter expression, fluorescence | AID 720580 | Potency, µM (series often up to 36.5 µM), for the others: top-dose activity change, negative = inhibition, hits mostly inhibitors; calls by dose curve; tested in A549 cells; note: nearly all actives have a fitted effect of over 30% in size
The depositor's hits bear a star; i = inactive; u = inconclusive; x = no result shown; [ ] = dose if it differs, or a comment. % is set by controls: 0 for no effect and ±100 for the full control effect; potency is the fitted concentration of half-maximal effect.

SMILES | Sm TGR block | MARV entry inh | FMDV antiviral | LASV entry inh | Vaccinia mCherry | Vaccinia Venus
C#Cc1ccc([C@@H]2C=C(C(=O)N3CCOCC3)O[C@H](OCCCCO)C2)cc1 | u | x | -3% | x | i | -9%
Cc1ccc(C)c(NC(=O)C(=O)NCCc2csc3nc(-c4ccccc4C)nn23)c1 | 3% | x | 22µM* | 11%[46.1 µM] | 11% | 14%
CCN1C(=NCC(C)C)NC(c2cccc(F)c2)C(C(=O)OC)=C1C (configuration not stated) | x | -5%[14.2 µM] | x | x | x | x
Cc1nc2c(C(=O)NCc3ccccc3Cl)cnn2c(C)c1Cc1c(F)cccc1Cl | 10% | x | 7% | u | -21% | -9%
O=C(O)CCc1ccc(-c2ccccc2)n1CC(=O)O | 35µM* | 5% | 5% | -8% | x | x
COC(=O)c1ccc2c(=O)[nH]c(CN3c4ccccc4CC3C)nc2c1 (configuration not stated) | 7.1µM* | 1% | 1% | u | x | x
Cc1ccc2c(c1)c(C)c(C)n2CC(O)Cn1nnc2ccccc21 (configuration not stated) | 0% | 21µM* | -56% | u | x | x
COc1ccc2c(c1)c1c(c(=O)n(-c3cccc(Cl)c3)c(=O)n1CC(=O)N1CCCC1)n2C | 5% | x | -17% | -1%[46.1 µM] | -2% | -1%
COc1ccc(N2C(=O)CC(Sc3nc4ccccc4s3)C2=O)cc1 (configuration not stated) | 22µM* | u | 20% | 5% | -3% | 0%
COc1cccc2c1C(=O)c1c(O)c3c(c(O)c1C2=O)CC(O)(C(C)=O)CC3OC1CC(O)C(O)C(C)O1 (configuration not stated) | x | 1.4µM* | -7% | u | 281% | i
O=C1ON=C(c2ccccc2)/C1=C/c1ccco1 | 20µM* | -3%[46.1 µM] | 32µM* | 4%[46.1 µM] | -18% | 16%
O=C(NCc1ccoc1)c1ccc(NC(=O)c2ccccc2Cl)cc1 | 35µM* | 4% | -14% | 0% | x | u
O=c1c2ccccc2nc(/C=C/c2ccc([N+](=O)[O-])o2)n1CCCO | 18µM* | 2µM* | u | 4.5µM* | u | u
O=C(O)C(O)c1ccccc1 (configuration not stated) | -2% | x | -10% | x | -2% | -16%
COc1ccc(-c2ccc(C(=O)N3CCc4c(cnc(C)c4CNS(=O)(=O)N(C)C)C3)o2)cc1 | x | x | 0% | x | -15% | -7%
COc1ccc(S(=O)(=O)N2CCC(C(=O)N(C)Cc3ccc(C)o3)CC2)cc1OC | 40µM* | x | -9% | x | x | x
CCCOc1ccc(/C(O)=C2/C(=O)C(=O)N(CCCN3CCOCC3)C2c2ccncc2)cc1 (configuration not stated) | 11µM* | 1% | x | x | x | x
O=C(NCCCO)/C(=C/c1ccc(-c2cccc([N+](=O)[O-])c2)o1)NC(=O)c1ccccc1 | -11% | u | -23% | 1% | 10% | 1%
c1ccc(C2Nc3cccc4cccc(c34)N2)cc1 | 8.9µM* | x | 4% | x | x | x
Cc1ccccc1N(CC(=O)NC1CCCC1)C(=O)c1oc(C(C)(C)C)cc1C | 5% | u | x | u | i | 5%
COc1cccc(-n2ncc3c(NN=Cc4ccncc4)ncnc32)c1 | x | x | x | 17% | x | x
Cc1nc2ccccn2c1C(=O)N/N=C/c1ccc([N+](=O)[O-])cc1 | 1% | u | 23% | 3%[46.1 µM] | -10% | -3%
CNC(=O)c1c(NC(=O)c2nc3ccccc3s2)sc2c1CCC2 | 45µM* | 3% | x | x | x | x
CCc1ccc(CN2CCC(CO)(CC3CCCCO3)CC2)o1 (configuration not stated) | 0% | 17%[46.1 µM] | -7% | 22%[46.1 µM] | -1% | -8%
O=C(CN1C(=O)C2C3C=CC(C3)C2C1=O)NCCN1CCCc2ccccc21 (configuration not stated) | 50µM* | -12% | 3% | 15% | -20% | -11%
SMILES | Sm TGR block | MARV entry inh | FMDV antiviral | LASV entry inh | Vaccinia mCherry | Vaccinia Venus
CCCCNC(=O)c1cnc2sc(N3CCCCCC3)nn2c1=O | 5% | x | -12% | 1%[46.1 µM] | i | -12%
CCn1c(SCC(=O)c2cccs2)nnc1-c1ccco1 | 45µM* | 8% | 58% | u | -10% | -4%
COc1ccc(C=C(C(C)=O)C(=O)c2ccccc2)cc1 | x | x | u | x | i | -6%
CC(C)NCC(O)Cn1c2c(c3ccccc31)CCc1c-2cnn1-c1ccccc1 (configuration not stated) | -23% | u | u | 7.1µM* | x | 11µM*
O=C(NN=C1C[C@@H](O)[C@H](O)[C@H]2[C@@H]3C(=O)N(C4CCCCC4)C(=O)[C@@H]3CC[C@@H]12)OCc1ccccc1 | x | -13%[14.2 µM] | x | x | x | x
Cc1nc2n(c(=O)c1CCN1CCC(c3noc4cc(F)ccc34)CC1)CCCC2 | 0% | 11µM* | -15% | x | -17% | -10%
COc1ccccc1NC(=O)C(Cc1ccccc1)NS(=O)(=O)c1cccc2nsnc12 (configuration not stated) | -11% | 6%[46.1 µM] | 26% | u | -13% | -11%
CC(C)(C)C(=O)Oc1cc(N)n(S(=O)(=O)c2ccc(F)cc2)n1 | -24% | -5%[46.1 µM] | 4% | -6% | u | -24%
CN(C)c1ccc(CCC2C=Cc3ccccc32)cc1 (configuration not stated) | x | x | x | x | -4% | 4%
O=C(/C=C/c1ccc2ccccc2n1)c1cc(Br)ccc1O | 32µM* | x | 50% | x | x | x
O=C1C2C3C=CC(C2C(=O)N1c1ccccc1O)C1C2C(=O)N(c4ccccc4O)C(=O)C2C31 (configuration not stated) | -25% | x | 7% | x | i | 0%
COC(=O)C(=Cc1ccc(-c2ccsc2C(=O)OC)o1)C(=O)OC | -1% | -31%[14.2 µM] | -10% | -2% | -23% | -26%
CN(C)c1ccc(C(=S)NCc2ccco2)cc1 | -15% | u | 16µM* | u | x | -8%
CCN(C(=O)CSc1nc2ccccc2n1Cc1ccc(F)cc1Cl)c1ccccc1 | -1% | x | -24% | 17%[46.1 µM] | -2% | -15%
COc1ccc(CCN(C)Cc2nc(-c3cnccn3)no2)cc1OC | -19% | x | 5.6µM* | x | i[7.34 µM] | 0%[7.34 µM]
COCCCNC(=O)c1oc2c(c1C)-c1nn(Cc3ccccc3Cl)cc1CC2 | 13% | x | -11% | 1%[46.1 µM] | -28% | -21%
CC1(C)Oc2ccc3ccc(=O)oc3c2C[C@H]1O[C@@H]1O[C@H](CO)[C@@H](O)[C@H](O)[C@H]1O | x | x | -23% | x | i | -2%
OCC1CCCN(c2nc(CN3CCCCC3)nc3scc(-c4ccccc4)c23)C1 (configuration not stated) | -4% | u | 0% | u | x | x
O=C(O[C@H]1[C@H](Cc2ccccc2)NS(=O)(=O)[C@H]2C[C@@H]3C=C[C@]12O3)c1ccccc1Br | x | x | x | x | -13% | -6%
CCC(=Nc1cccc(C(F)(F)F)c1)c1c(O)n(C)c(=O)n(C)c1=O | 5% | 1%[46.1 µM] | -31% | -8% | i | 2%
CCOC(=O)N/N=C1\C[C@@H](O)[C@@H](O)[C@@H]2[C@@H]3C(=O)N(C[C@@H]4CCCO4)C(=O)[C@@H]3CC[C@@H]12 | x | 6%[14.2 µM] | x | x | x | x
COc1cccc(N2C(=O)C(O)=C(C(C)=O)[C@@H]2c2ccc(OC)c(OC)c2)c1 | x | 7% | x | x | x | x
NS(=O)(=O)c1cccc(C(=O)NC2CCSc3ccccc32)c1 (configuration not stated) | 2% | -5%[46.1 µM] | 0% | 14% | 1% | -2%
COc1ccc(C2=NO[C@@H]3C(=O)N(C4CCCCC4)C(=O)[C@H]23)cc1OC | -6% | 11% | u | 5% | x | x
